D1 PAM = enhances dopamine response at the human D1 receptor | P21728 | HEK293 TREx D1 cells, calcium flux, dopamine EC20 potentiation | potentiation, % at 10 µM | hit rate 0.036% among 360,000; in the data active means potentiation above about 30%
TRHR enhancer-1 = allosterically enhances the human TRH receptor; AID 493056; P34981; hit rate 0.66% among 360,000; TRHR cells, fluo-8 calcium fluorescence, EC20 TRH enhancement; enhancement, % at 2 µM; in the data active means enhancement above about 30%
Target sequence (P34981 whole entry, looked up): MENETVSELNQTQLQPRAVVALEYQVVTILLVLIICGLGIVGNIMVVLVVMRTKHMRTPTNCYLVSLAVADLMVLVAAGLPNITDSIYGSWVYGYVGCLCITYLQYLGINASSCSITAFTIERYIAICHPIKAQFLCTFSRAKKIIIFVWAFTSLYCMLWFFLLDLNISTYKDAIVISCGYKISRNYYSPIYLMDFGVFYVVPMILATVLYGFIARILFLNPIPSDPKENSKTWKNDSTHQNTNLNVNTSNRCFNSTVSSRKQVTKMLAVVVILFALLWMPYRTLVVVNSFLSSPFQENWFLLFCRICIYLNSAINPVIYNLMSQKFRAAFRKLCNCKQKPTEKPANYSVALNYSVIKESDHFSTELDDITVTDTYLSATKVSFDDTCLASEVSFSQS
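TRHR-expressing cells loaded with fluo-8 calcium dye were read kinetically (ex 480/em 530) during compound addition, then stimulated with an EC20 of TRH (10 nM final). Enhancement of the Gq-mediated intracellular calcium response was scored.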
TRHR agonist-1 = TRH receptor (human) agonism; AID 493084; P34981; hit rate 0.18% among 360,000; TRHR cells, calcium flux fluo-8, FDSS agonist mode; activation, % at 2 µM; in the data active means activation above about 30%
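Fluo-8-loaded TRHR cells; 10 s baseline, compound added, kinetic Ca2+ fluorescence read 1/s, agonist mode.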
D1 agonist = activates the human D1 dopamine receptor. P21728. HEK293 T-REx D1 cells, calcium flux, agonist mode. activation, % at 2 µM. hit rate 1% among 360,000. AID 504660; in the data active means activation above about 30%
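Inducible HEK293 T-REx D1 cells, force-coupled to calcium signalling, were plated at 4000 cells/well with tetracycline and held overnight at 30 C. After no-wash calcium dye loading, compound-evoked calcium rise over 180 s flagged agonists.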
D1 antag = blocks dopamine activation of the human D1 receptor; AID 504652; hit rate 3.2% among 360,000; HEK293 TREx D1 cells, calcium flux, dopamine EC80; active compounds read low; activity change, negative = inhibition, % at 10 µM; P21728; in the data active means activity change below about -30%
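Using tetracycline-induced force-coupled D1 Hek293 cells and a calcium dye, signals were followed for 180 s after compound, then for 180 s after EC80 dopamine, to detect inhibitors.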
USP1-UAF1 inh = USP1/UAF1 (human) deubiquitinase inhibition; O94782; recombinant USP1/UAF1, Ub-Rhodamine cleavage fluorescence; Potency, µM (doses to about 57.1 µM), most hits filed as inhibitors; hit rate 0.23% among 390,000; further: nearly all actives have a fitted effect of over 60% in size
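USP1/UAF1 complex (1 nM) preincubated 15 min at room temperature with compound, then Ub-Rho substrate (150 nM final) added. Kinetic fluorescence at 480/540 nm over 6 reads at 60 s intervals; 50 mM HEPES pH 7.8, 0.5 mM EDTA, 0.1 mg/ml BSA, 1 mM TCEP, 0.01% Tween-20.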
TRHR enhancer-2 = human TRH receptor allosteric enhancement confirmation; shares compounds with TRHR enhancer-1; TRH receptor cell assay, enhancer confirmation qHTS; activity change, negative = inhibition, % at 46.1 µM; 970 tested, under 10 active; AID 493076;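 further: compound effect scored on response to added TRH at EC20 of 10 nM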
TRHR agonist-2 = human TRH receptor agonism confirmation; shares compounds with TRHR enhancer-1; Potency, µM (highest dose often 46.1 µM), most hits filed as activators; TRHR-expressing cells, agonist activation read-out; hit rate 8% among 970; further: nearly all actives have a fitted effect of over 75% in size
A number is an active result; . = inactive; ? = inconclusive; / = not tested or not shown. Only some compounds are listed: those with a hit (about 4.4% of all), similar ones and a draw of the others. Unless noted, the call rests on the fitted dose curve; in most records, active means well fitted curve in the direction sought with a large enough effect; inconclusive means small, poorly fitted or top-dose-only effect, or another doubt; inactive means no such curve, though single readings can be large; an effect the other way counts as inactive or inconclusive.

SMILES	D1 PAM	TRHR enhancer-1	TRHR agonist-1	D1 agonist	D1 antag	USP1-UAF1 inh	TRHR enhancer-2	TRHR agonist-2
O=C(Nc1ccc(Cl)c(Cl)c1)Nc1ccon1	.	.	.	.	.	.	/	/
CC(C)(C)OC(=O)N1CCC(c2c(C(=O)N3CCN(c4ncccn4)CC3)cnn2-c2ccc(F)cc2)CC1	.	.	.	.	.	.	/	/
CCCCOc1ccc(C(=O)N/C(=C/C=C/c2ccccc2)C(=O)NC)cc1	.	.	.	.	.	.	/	/
CCn1c(SCC(=O)Nc2cccc(C(C)=O)c2)nnc1C(C)C	.	.	39	.	.	.	.	.
O=C(Cc1ccc(F)cc1)Nc1cccc(-c2nc3cccnc3s2)c1	.	.	.	.	.	.	/	/
CCCS(=O)(=O)N1CC(=O)N(c2cccc(F)c2)C(C)(C(=O)NC2CCCCCC2)C1 (configuration not stated)	.	.	.	.	.	.	/	/
Cc1ccccc1Nc1nc(N)nc(COC(=O)CC2CC3CCC2C3)n1 (configuration not stated)	.	51	.	.	.	.	.	.
O=C(CCN1C(=O)C2CCCCC2C1=O)N1CCN(S(=O)(=O)c2ccccc2)CC1 (configuration not stated)	.	41	.	.	.	.	.	.
CC(=O)Nc1ccc(S(=O)(=O)NCCC(=O)OCC(=O)N2CCN(C(=O)c3ccco3)CC2)cc1	.	46	.	.	.	.	.	.
Cc1cc(S(=O)(=O)Nc2cc3c(cc2NCc2ccccc2)n(C)c(=O)n3C)ccc1F	.	.	.	.	.	.	/	/
Cn1c(-c2cccc(F)c2)nc2c1c(=O)[nH]c(=O)n2Cc1ccccc1	.	49	.	.	.	.	.	.
COc1ccc(NC(=O)CNS(=O)(=O)c2ccc(Cl)cc2)cc1	.	44	.	.	.	.	.	.
Cc1cc(Cl)ccc1NC(=O)CN(c1ccccc1Br)S(C)(=O)=O	.	.	.	.	.	.	/	/
CCOc1ccccc1NC(=O)c1c(C)cc(C)nc1SCC(=O)c1cccc(OC)c1	.	.	.	.	.	.	/	/
COc1cc(N)c(Cl)cc1C(=O)N[C@H]1CCN(CCCOc2ccc(F)cc2)C[C@H]1OC	.	.	.	.	.	.	/	/
C#CCNC(=O)C1=C[C@@H](C2CCCCC2)C[C@@H](OCc2ccc(CO)cc2)O1	.	.	.	.	.	.	/	/
CC(=O)Nc1cc(NC(C)=O)c(N=Nc2ccccc2)cc1C	.	63	.	.	.	.	.	.
C#CCNC(=O)C1=C[C@H](c2ccc(Br)cc2)C[C@H](OCc2ccc(CO)cc2)O1	.	.	.	.	.	.	/	/
O=C1CC(c2ccccc2)Sc2nc3ccccc3n21 (configuration not stated)	.	42	.	.	.	.	.	.
C=CCN(C(=O)CSc1nc2[nH]ncc2c(=O)n1-c1ccccc1OC)c1ccccc1	.	.	31	.	.	.	.	.
CC(C)CC(=O)c1c[nH]c(C(=O)NCc2cccs2)c1	.	44	.	.	/	.	.	.
CCOc1ccc(Nc2c(S(=O)(=O)c3ccc(Cl)cc3)cnc3ccc(OC)cc23)cc1	.	.	.	.	.	.	/	/
CC1CCCN(C(=O)Cn2nnc(-c3ccc(S(C)(=O)=O)cc3)n2)C1 (configuration not stated)	.	41	.	.	.	.	.	.
CCCN1C=CC(=CC=C(C#N)C#N)C=C1	.	.	42	129	.	22µM	.	18µM
CCCCOc1ccc(C(=O)N/C(=C/C=C/c2ccccc2)C(=O)O)cc1	.	.	.	.	.	.	.	.
SMILES	D1 PAM	TRHR enhancer-1	TRHR agonist-1	D1 agonist	D1 antag	USP1-UAF1 inh	TRHR enhancer-2	TRHR agonist-2
O=C(NNC(=O)c1n[nH]c2ccccc12)c1ccccc1	.	49	.	.	.	.	?	.
CC(=O)c1ccc(N2C(=O)N(Cc3cc(C)ccc3C)c3ccccc3S2(=O)=O)cc1	.	.	.	.	.	.	/	/
CCOc1ccccc1N(C)C(=O)c1sc2nc3n(c(=O)c2c1C)CCCC3	.	.	.	.	.	.	/	/
N=c1sccn1CC(=O)Nc1cc(S(=O)(=O)N2CCCCC2)ccc1Cl	.	.	.	.	.	.	/	/
O=C(O)c1ccc(CSc2nnc(-c3ccccc3Cl)n2-c2ccccc2)cc1	.	51	.	.	.	.	.	.
OCCC1CN(Cc2cc3c(cc2Cl)OCO3)CCN1C1CCCC1 (configuration not stated)	.	54	.	.	.	.	.	.
COc1ccccc1/C=N/OCc1cc(C(C)=O)ccc1OC	.	56	.	.	.	.	.	.
CCCCCN1C=CC=C/C1=C\C=C(C#N)C#N	.	.	31	71	.	.	.	21µM
Nc1[nH]nc2nc3ccccc3cc12	.	69	.	.	.	.	.	.
CC(=O)c1nnn(-c2nc(N3CCCC3)nc(N(c3ccccc3)c3ccccc3)n2)c1C	.	45	.	.	.	.	.	.
O=C(CN1CCC(C(=O)c2ccc3c(c2)OCCO3)CC1)Nc1ccccc1F	.	48	.	.	.	.	.	.
O=C(Nc1ccc(Cl)c(-c2nc3ccccc3o2)c1)c1cccc2c(Cl)cccc12	.	.	.	.	.	.	/	/
Oc1ccc(Cc2ncc(C(F)(F)F)cc2Cl)cc1	.	.	.	.	.	.	/	/
COc1ccc(CNC(=O)Cn2c(=O)n3nc(-c4cccc(F)c4)nc3c3ccccc32)cc1OC	.	.	.	.	/	.	/	/
CCc1nnc(NC(=O)C2CCN(c3ncnc4sc(C)c(C)c34)CC2)s1	.	42	.	.	.	.	.	.
O=C(Nc1cccc(-n2cccn2)c1)C1CCCN(Cc2cc3ccccc3[nH]2)C1 (configuration not stated)	.	.	.	.	.	.	/	/
COc1cc(C(=O)NC2CCCC2)c(Br)c(OC)c1OC	.	49	.	.	.	.	.	.
CSc1ccccc1OCc1cc(C(=O)N2CCSCC2)no1	.	.	.	.	.	.	/	/
O=C(Nc1ccc(CN2CCOCC2)cc1)c1ccc(F)cc1	.	56	.	.	.	.	.	.
C=CCOc1ccc(C2C(C(=O)c3ccco3)=C(O)C(=O)N2c2nnc(C)s2)cc1 (configuration not stated)	.	.	40	57	.	.	.	.
Cn1cnc(C(=O)N2CCN(C(=O)OC(C)(C)C)CC2)c1C(=O)N1CCN(C(=O)OC(C)(C)C)CC1	.	.	.	.	.	.	/	/
